{"source": "PubChem BioAssay AID1508600", "about": "(Functional Genomics Laboratory (NCATS/FGL), 2020)", "note": "The campaign covered roughly 53,000 sequences. About 3,700 (7%) were called active.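 The calls were made as follows: active = gene knockdowns whose robust z-score for IL-1 alpha signal is at least 2 or at most -2, so actives lie on both sides; inactive = the rest.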 This excerpt belongs to a sample that is enriched for actives."}
{"experiment": "Components of the Cytosolic LPS Sensing Pathway: Gene Identification via Genome-wide siRNA Screen;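 also: robust z of the log signal after scaling to non-targeting control siRNA wells of the plate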", "settings": "RAW264.7 macrophages, IL-1a HTRF, actives lie on both sides, screened at 100 nM (by protocol), cells primed 5 h with Pam3CSK4 first", "summary_of_the_method": "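Three distinct siRNAs per gene were tested singly at 100 nM in RAW264.7 macrophages. Following Pam3CSK4 priming and 24 hour LipidA transfection, IL-1a secretion was read by HTRF.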"}
{"sequence": "CCAAAUUCCUAUCAAGUUUTT against Ints2", "z-score": "1.98 (inactive)"}
{"sequence": "GGUCUCAAGUUUUACAUUCTT against Prss35", "z-score": "2.2 (active)"}
{"sequence": "GGUUCUUUUAUGGAUGACATT against Prkaa2", "z-score": "-0.964 (inactive)"}
{"sequence": "GUAUUUUACACUCUUGUGGTT against Olfr898", "z-score": "-2.31 (active)"}
{"sequence": "GGCCAACUUCCUUUUUAAATT against Tomm40", "z-score": "-0.0619 (inactive)"}
{"sequence": "CGGAAGCCUCCACAAAUAATT against Apba1", "z-score": "0.0959 (inactive)"}
{"sequence": "CCAUUCGAGAUGAGAAGAATT against Gcc1", "z-score": "-0.287 (inactive)"}
{"sequence": "GGAACUACUACUCACCUAUTT against Trhr", "z-score": "-0.776 (inactive)"}
{"sequence": "CGAGCAUGCAUUCAAAGGATT against Lrrc3b", "z-score": "1.33 (inactive)"}
{"sequence": "GGAACUGUGAGACUUUUAGTT against Rabgap1", "z-score": "0.532 (inactive)"}
{"sequence": "GGACUAUUCUGAGAAUCCCTT against Olfr821", "z-score": "-1.69 (inactive)"}
{"sequence": "CCGACUUCGUACAAUGACCTT against Slc1a6", "z-score": "1.45 (inactive)"}
{"sequence": "UCUCCUUCAUUCCAUGUAUTT against Olfr441", "z-score": "-2.18 (active)"}
{"sequence": "GUCUUUGUUCAGGAGGUGATT against Ahnak", "z-score": "0.0593 (inactive)"}
{"sequence": "GCACUGAUGUAAGGUAACCTT against Prdm4", "z-score": "2.48 (active)"}
{"sequence": "GGAAAAAGACUUCUAUCACTT against Ly6g6g", "z-score": "-2.03 (active)"}
{"sequence": "GGAUCUCCUGCUUGAACUGTT against Adam33", "z-score": "2.79 (active)"}
{"sequence": "CCUUUAUUUCUGUGAAUCUTT against Olfr1467", "z-score": "0.631 (inactive)"}
{"sequence": "GGUACUGUUGCGCUUUGCUTT against Ciao3", "z-score": "1.47 (inactive)"}
{"sequence": "GGUUUUCUACAGGAGAGACTT against 9430015G10Rik", "z-score": "1.33 (inactive)"}
{"sequence": "GGUCUUGCUGAUCAACAACTT against Adgrb2", "z-score": "2.53 (active)"}
{"sequence": "GGGACUACCAUUUGUUAAUTT against Tktl1", "z-score": "0.751 (inactive)"}
{"sequence": "GCUCGUUGCAUAAAAAGAGTT against Creg2", "z-score": "-0.286 (inactive)"}
{"sequence": "CCUGUUUUCCGACUUGUUGTT against Il4ra", "z-score": "0.809 (inactive)"}
{"sequence": "GGUCAUGGAAGAAGCAAAGTT against Sltm", "z-score": "2.08 (active)"}
{"sequence": "GGAAACAACUUUCUAUAACTT against Vmn1r195", "z-score": "-0.487 (inactive)"}
{"sequence": "GGGUGAAAGCUGACUUUAATT against Rnh1", "z-score": "-1.57 (inactive)"}
{"sequence": "GGUACCAUAUGAGAGCUAATT against Tsr2", "z-score": "2.7 (active)"}
{"sequence": "GGACAAAUCUUUGUUUAGCTT against Plscr3", "z-score": "-0.0965 (inactive)"}
{"sequence": "GGAGAAGGAGAUGUCCAAUTT against Guca2b", "z-score": "0.777 (inactive)"}
{"sequence": "CGAAUACUUGAUGUCCAUGTT against Harbi1", "z-score": "-2.16 (active)"}
{"sequence": "CCAAUUGCUAAUCCUUUGUTT against Pin1", "z-score": "1.52 (inactive)"}
{"sequence": "CGGGAAAUUUCUAUUGGACTT against Akr1c12", "z-score": "0.312 (inactive)"}
{"sequence": "GCAAAACUGAACAAAGUACTT against Xirp2", "z-score": "0.658 (inactive)"}
{"sequence": "GGCAUGGAAUCUGUUGUACTT against Olfr603", "z-score": "2.45 (active)"}
{"sequence": "GGAUUCUGAACACUUUUUCTT against Pot1a", "z-score": "-2.02 (active)"}
{"sequence": "GGAAAUAGUACAGAAACCATT against Mcph1", "z-score": "-2.44 (active)"}
{"sequence": "GGAACUGUGUGUCUUCUCCTT against Kcns3", "z-score": "-1.78 (inactive)"}
{"sequence": "GGGACUAGACUUCUUCGGATT against Ddx52", "z-score": "0.186 (inactive)"}
{"sequence": "GGAAGAUACGUGCAAAAUGTT against Rbms2", "z-score": "-0.562 (inactive)"}
{"sequence": "GGCCAAUGCACUGUGUUACTT against Tinag", "z-score": "1.25 (inactive)"}
{"sequence": "GCGAACGAGACACUUCAAUTT against Pla2g4a", "z-score": "1.51 (inactive)"}
{"sequence": "GGAAUGGUUUGGUGAGUUUTT against Pramel1", "z-score": "0.859 (inactive)"}
{"sequence": "GGCAGUGCCAAUGAACAAGTT against Elob", "z-score": "0.591 (inactive)"}
{"sequence": "CCUUUUUCGAAAAAUCAGGTT against Lyst", "z-score": "-0.39 (inactive)"}
{"sequence": "GGUCUACGUUAUUAUUACCTT against Etv2", "z-score": "-0.537 (inactive)"}
{"sequence": "CGACAAGGAGACCUACAAATT against Itm2b", "z-score": "0.615 (inactive)"}
{"sequence": "GGAACUGGGUUCAUCCACATT against Snrpb2", "z-score": "-2.02 (active)"}
{"sequence": "GGAAUCAUCUUUGUGGAGATT against Nudt22", "z-score": "-0.733 (inactive)"}
{"sequence": "CCUAGUGAUUAAAGGGAUGTT against Prss43", "z-score": "1.19 (inactive)"}
{"sequence": "GGAUGCCCUUGUCACAAAGTT against Fbl", "z-score": "0.154 (inactive)"}
{"sequence": "GGCAUCAAGUUCUAUCUGUTT against Slc6a11", "z-score": "-0.704 (inactive)"}
{"sequence": "GGUCGUAUGGUGCUCAAGATT against Pira1", "z-score": "-1.76 (inactive)"}
{"sequence": "GGUUGAUCUAAUGAUUGUGTT against Ccdc34", "z-score": "2.5 (active)"}
{"sequence": "GGAAGAAUGUGGGUAAAGATT against Gimap9", "z-score": "-2.01 (active)"}
{"sequence": "GGAUGACUCUAUCUUUCUATT against Igfbp4", "z-score": "0.892 (inactive)"}
{"sequence": "GGGAAGGAUGACCUAACAATT against Gpatch4", "z-score": "-0.839 (inactive)"}
{"sequence": "GGUGAAGAUAGUAAUACGGTT against Apol7a", "z-score": "-1.02 (inactive)"}
{"sequence": "GCGGCUUAUGUCUCAAAUUTT against Gcdh", "z-score": "2.34 (active)"}
{"sequence": "GGAGGAAAAGUAGGUUUGCTT against Peli1", "z-score": "-0.531 (inactive)"}
{"sequence": "GGUAUAGCUACCAUUUUUCTT against Ggct", "z-score": "-1.05 (inactive)"}
{"sequence": "GGCGAACACCAUGAAAAGGTT against Lin7b", "z-score": "0.794 (inactive)"}
{"sequence": "GGAAUCGGUGGCCAUCAAUTT against Olfr771", "z-score": "0.458 (inactive)"}
{"sequence": "GCGCGUCAUAAAAAGCAUATT against Lhx6", "z-score": "1.17 (inactive)"}
{"sequence": "GGACUCAUGUUCAACACAGTT against Dimt1", "z-score": "-0.87 (inactive)"}
{"sequence": "GGCUAUUUAUAAGUCCAGUTT against Uso1", "z-score": "-0.307 (inactive)"}
{"sequence": "CCUAAGGAGACACGAAGCCTT against Cfp", "z-score": "-0.119 (inactive)"}
{"sequence": "GGCCAAAGCUGAUAUGACATT against Ankef1", "z-score": "2.23 (active)"}
{"sequence": "GGCGGAGUUCUCAAGACUUTT against Nudt18", "z-score": "3.55 (active)"}
{"sequence": "GUUCAAGAGGGAGCUGGAATT against Pomc", "z-score": "0.842 (inactive)"}
{"sequence": "GGCAUAAACCUUCUUGCUCTT against Ccl22", "z-score": "-0.221 (inactive)"}
{"sequence": "GGCCAAGAAUGAUCGUUCUTT against Gabrb3", "z-score": "0.00587 (inactive)"}
{"sequence": "GGCCACAGUAAUGGGAAAUTT against Cga", "z-score": "-0.208 (inactive)"}
{"sequence": "GGACGAGAUGAACAGCCUCTT against Chkb", "z-score": "0.0671 (inactive)"}
{"sequence": "GGAGAGUCUCCAGACUUUGTT against Med29", "z-score": "-0.521 (inactive)"}
{"sequence": "GGAUGUGCCAUUGAAGAUCTT against Atg4c", "z-score": "2.07 (active)"}
{"sequence": "GGCAUGUAGGGUUUUGUUUTT against 9830163H01Rik", "z-score": "-0.605 (inactive)"}
{"sequence": "GGAGUCCUUUCGUUCUAUCTT against Rab2a", "z-score": "-0.319 (inactive)"}
{"sequence": "GGUCUCCAUAAGUGUCAGCTT against Cntfr", "z-score": "-0.407 (inactive)"}
{"sequence": "GCUUUCUUACCAAGAGUCATT against Vsig8", "z-score": "-2.89 (active)"}
{"sequence": "GGGAUUGAUUUCAACAAUGTT against Vmn1r33", "z-score": "0.464 (inactive)"}
{"sequence": "GGAAGACUUGUUCAACUGGTT against Grwd1", "z-score": "-0.88 (inactive)"}
{"sequence": "GGAAGUUUUGGCUUAGGCATT against Tmco5b", "z-score": "1.58 (inactive)"}
{"sequence": "CGGCAGAUGCAUUCAGGAUTT against Ccdc125", "z-score": "0.0172 (inactive)"}
{"sequence": "CCCAUCUUUGCAACAUAUCTT against Scgb2b20", "z-score": "-1.43 (inactive)"}
{"sequence": "GUUCCACAAAGACCAUCAGTT against Olfr134", "z-score": "0.679 (inactive)"}
{"sequence": "GGCAACCUGCUGGUAAUCATT against Adrb3", "z-score": "3.53 (active)"}
{"sequence": "GGGAAGUUUCUUGAAGCACTT against Rfxank", "z-score": "0.103 (inactive)"}
{"sequence": "GGAAAGAGUGUGCAAACUCTT against Ly6d", "z-score": "0.0731 (inactive)"}
{"sequence": "GGCUGCAUGGUACAGAUCUTT against Olfr463", "z-score": "-2.33 (active)"}
{"sequence": "CCUCAUGGAUGUUCGUAGATT against P2ry10", "z-score": "0.452 (inactive)"}
{"sequence": "CGGAGUUGGGAUUUACCAGTT against Pdia5", "z-score": "-0.594 (inactive)"}
{"sequence": "GCUCUCACCAUCAGAGAAATT against Trpc4", "z-score": "-0.12 (inactive)"}
{"sequence": "GGAAAAGUCCCGUAUGGAGTT against Gcc1", "z-score": "-3.14 (active)"}
{"sequence": "GGAAUAAGGAAGUUAUUGGTT against Olfr706", "z-score": "-0.356 (inactive)"}
{"sequence": "GGAUGCGCUGAUAUCAGUATT against Olfr370", "z-score": "1.3 (inactive)"}
{"sequence": "GGGUCUGGUUCUGUAACCATT against Pou4f3", "z-score": "-1.94 (inactive)"}
{"sequence": "GGAACACCAUCAUCAGUCATT against Ephb2", "z-score": "-0.448 (inactive)"}
{"sequence": "GGAUCCAACAAAUGUUAUUTT against Ccdc92", "z-score": "2.06 (active)"}
{"sequence": "GGGCCUCCUGUAAACAUCCTT against D630039A03Rik", "z-score": "0.884 (inactive)"}
{"sequence": "CCUAUUCAUCAUAACUCAUTT against Tdo2", "z-score": "0.129 (inactive)"}
{"sequence": "GCAGCCAUACAGCUUAUAUTT against Cyb561d2", "z-score": "0.382 (inactive)"}
{"sequence": "CGAGGAUGCUUUUUAAAAATT against Inip", "z-score": "-0.0653 (inactive)"}
{"sequence": "GCACAAUUUUAUAACUCGGTT against Lrrc49", "z-score": "0.457 (inactive)"}
{"sequence": "GGAGGACUCAGCACUCUUUTT against E130311K13Rik", "z-score": "-0.769 (inactive)"}
{"sequence": "GCUUCAAGCCAUCCGAAUATT against Cfap36", "z-score": "0.886 (inactive)"}
{"sequence": "UCAAACUAGGUGCUGUUGUTT against Olfr584", "z-score": "0.998 (inactive)"}
{"sequence": "GGACAGGUGUCGAUCAAACTT against Zfp280c", "z-score": "0.0987 (inactive)"}
